{"source": "PubChem BioAssay AID1879", "about": "(The Scripps Research Institute Molecular Screening Center, 2009)", "system": "SARS coronavirus 3C-like protease (3CLpro)", "experiment": "SARS 3CLpro inhibition, confirmation assay, retest, confirmation, biochemical (AID 1879)", "details": "QFRET protease activity assay, at 6 µM, hits give high values", "note": "This is one part of the list. Calls of active or inactive are those of the source. No stated cut-off is given here; in the data, active means inhibition above about 13%; inactive means the rest."}
{"smiles": "C=C(C)COc1ccc(-c2n[nH]c(C)c2-c2ccccc2)c(O)c1", "values": [{"measurement": "inhibition", "value": "5.95% (inactive)"}]}
{"smiles": "O=C(NCc1ccccc1)c1ccc(S(=O)(=O)Nc2cccc(C(F)(F)F)c2)cc1", "values": [{"measurement": "inhibition", "value": "7.75% (inactive)"}]}
{"smiles": "O=C(c1cc(=O)c2ccccc2o1)N1CCN(c2ccccc2)CC1", "values": [{"measurement": "inhibition", "value": "12.2% (inactive)"}]}
{"smiles": "CCC(C)(C)NC(=O)C(c1ccc(O)cc1)N(C(=O)Cn1nnc2ccccc21)c1ccc(NC(C)=O)cc1", "note": "(centres undefined)", "values": [{"measurement": "inhibition", "value": "25.6% (active)"}]}
{"smiles": "O=C(O)c1ccc(NC(=O)c2cn(-c3ccccc3)nc2-c2ccc(Cl)cc2)cc1", "values": [{"measurement": "inhibition", "value": "6.65% (inactive)"}]}
{"smiles": "Cc1cccc2c1N(CCOc1ccccc1)C(=O)C2=O", "values": [{"measurement": "inhibition", "value": "19.1% (active)"}]}
{"smiles": "C[C@@]12C(=O)N(c3cccc(Br)c3)C(=O)N1[C@H](c1ccc(Cl)cc1)[C@@H]1C(=O)N(C3CCCCC3)C(=O)[C@@H]12", "values": [{"measurement": "inhibition", "value": "15.9% (active)"}]}
{"smiles": "CN1CCN(CC(=O)Nc2cccc([N+](=O)[O-])c2)CC1", "values": [{"measurement": "inhibition", "value": "1.01% (inactive)"}]}
{"smiles": "COc1ccccc1N(C(=O)Cn1nnc2ccccc21)C(C(=O)NCc1ccco1)c1ccc(C)o1", "note": "(centres undefined)", "values": [{"measurement": "inhibition", "value": "26.2% (active)"}]}
{"smiles": "COC(=O)c1cc(NC(=O)Cc2ccccc2[N+](=O)[O-])ccc1Cl", "values": [{"measurement": "inhibition", "value": "15% (active)"}]}
{"smiles": "O=C1C(=O)N(CC2COc3ccccc3O2)c2ccccc21", "note": "(centres undefined)", "values": [{"measurement": "inhibition", "value": "23.1% (active)"}]}
{"smiles": "O=Cc1cn(Cc2ccccc2)nc1-c1cccnc1", "values": [{"measurement": "inhibition", "value": "47.9% (active)"}]}
{"smiles": "COC(=O)COc1cccc2c(=O)n(CC(=O)NCc3ccccc3)ccc12", "values": [{"measurement": "inhibition", "value": "5.39% (inactive)"}]}
{"smiles": "Cc1ccc(C(=O)NCCN2CCOCC2)cc1C", "values": [{"measurement": "inhibition", "value": "0.81% (inactive)"}]}
{"smiles": "CCCCNC(=O)N(O)C1N(/N=C/c2ccc(N(C)C)cc2)C(=S)SC1(C)C", "note": "(centres undefined)", "values": [{"measurement": "inhibition", "value": "-0.44% (inactive)"}]}
{"smiles": "Cc1ccc(OCC(=O)Nc2ccc(C(=O)O)cc2NC(=O)COc2ccc(C)c(C)c2)cc1C", "values": [{"measurement": "inhibition", "value": "8.89% (inactive)"}]}
{"smiles": "Cc1cccc(C(=O)Nc2nnc(Cc3c[nH]c4ccccc34)s2)c1", "values": [{"measurement": "inhibition", "value": "5.81% (inactive)"}]}
{"smiles": "CC(=O)c1cc(-c2ccccc2)[nH]c1N1CCCC1", "values": [{"measurement": "inhibition", "value": "22.5% (active)"}]}
{"smiles": "CC(C)c1ccc(N(C(=O)c2ccco2)C(C(=O)NC2CCCC2)c2cccnc2)cc1", "note": "(centres undefined)", "values": [{"measurement": "inhibition", "value": "47.8% (active)"}]}
